Bioassay records as filed in PubChem BioAssay.
Shown are actives, neighbours in structure and some others; about 20% of the full set was active somewhere.
CHX counter = counter-screen for Shiga toxin inhibitors: cycloheximide protein synthesis inhibition | cell reporter, cycloheximide protein synthesis inhibition counterscreen | max response, % | 300,000 compounds, 12% hits | AID 2314; in the data active = max response mostly above about 13%, no sharp cut-off; inactive = mostly below about 14%; note: read at 38.3 µM for the half of the compounds with a filed dose; 0% is about no effect
HCMV antiviral = blocks human cytomegalovirus replication | activity change, negative = inhibition, % at 57.5 µM | HFF cells, HCMV-luciferase reporter, 72 h; hits give low values | 410,000 compounds, 4.5% hits | AID 1259415; in the data active = activity change below about -60%; inconclusive = no clear call, values can overlap the other calls; inactive = above about -39%; note: % is set by controls: 0 for no effect and ±100 for the full control effect
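Cell-based, HFFs, 1000 cells/well, 16 h 37C; cpds in DMSO + HCMV-luc, MOI 1 PFU/cell; 72 h 37C; OneGlo luminescence after 5 min RT; norm. to buffer vs Salinomycin 10uM.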
Pf growth 48h = P. falciparum growth inhibition at 48 hours (one generation) | P. falciparum luciferase growth in erythrocytes, 48 h | Potency, µM (titrated, usually from 28.7 µM), without a hit: at the highest dose activity change, negative = inhibition, hits mostly inhibitors | 310,000 compounds, 5.9% hits; note: potency is the fitted concentration of half-maximal effect; % is set by controls: 0 for no effect and ±100 for the full control effect
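First compound was added to culture medium, then infected red cells at 0.1% parasitemia and 2% hematocrit (final). After incubation at 37 C under 5% CO2, luciferase detection reagent was dispensed and light output recorded.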
Pf growth 96h = P. falciparum growth inhibition at 96 hour, primary screen for plastid delayed-death inhibitors; P. falciparum luciferase reporter growth, 96 h; Potency, µM (titrated, usually from 28.7 µM), for inactives: at the top dose activity change, negative = inhibition, most hits filed as inhibitors; 320,000 compounds, 6.9% hits; note: potency is the fitted concentration of half-maximal effect; % is set by controls: 0 for no effect and ±100 for the full control effect
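Erythrocytes infected with luciferase-expressing P. falciparum were dispensed at 2% hematocrit and 0.05% parasitemia (final), then incubated with compounds 96 hours at 37 C in 5% CO2. Luminescence after detection reagent addition reported growth.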
Shiga inhibitor = blocks Shiga toxin action in Vero cells. Vero cells, Shiga toxin protein synthesis inhibition reporter. inhibition, % at 38.7 µM. 290,000 compounds, 9.2% hits; in the data active = inhibition mostly above about 28%, no sharp cut-off; inactive = mostly below about 43%; note: 0% is about no effect
* hit, by the source's call; ? = inconclusive; . = no result given. Unless noted, calls come from the whole dose curve; as a rule, active = well fitted inhibition curve with a large enough effect; inconclusive = small, poorly fitted or top-dose-only effect, or another doubt; inactive = no such curve, though single readings can be large or run the other way.

SMILES	CHX counter	HCMV antiviral	Pf growth 48h	Pf growth 96h	Shiga inhibitor
COc1ccccc1C(=O)C1CCCN(C(=O)C2=CC(=O)CC(C)(C)O2)C1 (stereo not drawn)	-2	6	?	0%	-7
CC(=O)N1CCC2(CC1)OC(=O)C(C)=C2C(=O)Nc1ccccc1C(F)(F)F	.	0	.	.	.
O=C(CCSc1nc2ccccc2s1)N/N=C/c1c(O)ccc2ccccc12	-1	-99*	?	2.9µM*	-1
Cc1ccc(C(=O)N2CCC(C(=O)c3ccc(F)cc3)CC2)cc1	.	-7	.	.	.
CCOC(=O)c1cccc(NC(=O)N2CC(CC)Oc3ccccc32)c1 (stereo not drawn)	.	-35	.	.	.
Cc1cc(/C=C2\NC(=O)N(Cc3ccc(Cl)cc3)C2=O)c(C)n1C	-1	-30	9.3µM*	?	-2
CCn1c(=O)c2sccc2n2c(CCCC(=O)N3CCN(c4ccc(OC)cc4)CC3)nnc12	.	-30	.	.	.
CCS(=O)(=O)N1CCCC(C(=O)NCc2ccc3c(c2)OCO3)C1 (stereo not drawn)	-2	-10	1%	-13%	10
O=C(NC(=S)Nc1cccc2c(O)cccc12)c1ccco1	26*	-27	?	?	109*
CC(C)NC(=O)N(C)C[C@@H]1Oc2c(NS(=O)(=O)c3ccccc3)cccc2C(=O)N([C@@H](C)CO)C[C@@H]1C	.	-21	.	.	.
CCNC(=O)NC(=O)COC(=O)CCCSc1nc2ccccc2s1	-1	-31	1%	-8%	-3
O=C(N/N=C1/CN2CCC1CC2)c1cc2ccccc2cc1O	-4	50	13µM*	32%	-13
CC(C)Cc1cc(C(=O)NCc2ccc(Cl)cc2)no1	.	17	.	.	.
CCCN(C(=O)c1cc2c(Cl)nc3ccccc3c2s1)c1cccc(C)c1	.	-17	.	.	.
Cc1cc(C)cc(NC(=O)CSc2nc3ccccc3nc2N2CCCCC2)c1	-4	-35	?	9.3µM*	17
C#CCOCCOCCOCCNc1nc(N2CCOCC2)nc(N2CCN(C(=O)[C@H](C)n3cc(CCC(=O)O)nn3)CC2)n1	.	1	.	.	.
CSc1nc(-c2ccc(Cl)cc2)c(C#N)c(=O)[nH]1	-2	-76*	5%	14%	-2
CCOC(=O)C1CCN(C(=O)CSC2=NCCS2)CC1	11	26	25%	16%	37
CCOC(=O)C1CCCN(c2ncnc3c2cnn3-c2cccc(C)c2)C1 (stereo not drawn)	41*	3	152%	?	118*
O=C(Cc1cccs1)Nc1ccccn1	-2	119	7%	.	3
COc1cccc(CSc2nnc(C(F)(F)F)n2Cc2ccc(F)cc2)c1	9	0	8%	?	12
O=S(=O)(c1ccc(Br)cc1)c1nc(-c2cccs2)oc1SCc1ccccc1F	.	-9	.	.	.
CCCCc1c(-c2cccc(Br)c2)ncn1CCc1ccccc1OC	.	-101*	.	.	.
CC1=CC(C)(C)N2C(=O)C3(SCC(=O)N3c3ccc(F)cc3)c3cc(C)cc1c32 (stereo not drawn)	-4	-67*	.	4.1µM*	-18
C/C(=N\Nc1nc(C)cc(-c2ccccc2)n1)c1cccc(N)c1	16*	-34	?	?	23*
SMILES	CHX counter	HCMV antiviral	Pf growth 48h	Pf growth 96h	Shiga inhibitor
COc1ccc(N2CC3=C(C2=O)C(c2ccc(Br)cc2)NC(=O)N3C)cc1 (stereo not drawn)	.	-99*	.	.	.
CCCCCn1nc(C)c(/C=N/NC(=O)c2ccoc2C)c1C	40*	102	37%	-28%	68*
Cc1nc2scc(-c3ccccc3)c2c(=O)n1N=C1C=CC(=O)C=C1	25*	?	54%	1%	49*
Cc1ccccc1Nc1nc(N)nc(CSc2nnnn2C)n1	48*	2	176%	229%	118*
CCc1ccc2[nH]c3nc(SCCN4CCOCC4)nnc3c2c1	21*	-91*	-27%	9.3µM*	17*
CC(=O)N1CCc2cc(Br)cc(S(=O)(=O)N3CCCCCC3)c21	-2	-16	3.3µM*	0%	-1
CC(=O)c1nn(-c2ccc(Cl)cc2)cc1C(=O)c1ccc(C)cc1	.	-7	.	.	.
CCCN(CCC)c1cc(Cl)nc(N)n1	-6	-40	-3%	4%	-3
COc1ccc(CN(CC2CCCO2)C(=O)c2cc3ccccc3oc2=O)cc1 (stereo not drawn)	-2	48	-1%	-2%	3
COc1ccc(S(=O)(=O)N2CCCC(C(=O)Nc3cccc(C(C)=O)c3)C2)cc1 (stereo not drawn)	-4	-66*	?	52%	-2
CCCCCc1c(-c2cccc(Cl)c2)ncn1CCc1ccccc1OC	.	-6	.	.	.
COc1ccc(CCn2c(C)nc3c(c(=O)c4ccccc4n3C)c2=O)cc1	0	32	?	4.7µM*	-7
O=C1NCN(c2ccccc2)C12CCN(C(c1cccc3ccccc13)c1nnnn1Cc1ccccc1)CC2 (stereo not drawn)	.	-29	.	.	.
CC(C)(C)c1cc(=O)n(-c2ccccc2)[nH]1	18	37	?	10µM*	28
Cn1cc(/C=C2\SC(=S)N(NC(=O)c3ccccc3Cl)C2=O)c2ccccc21	-2	-7	-7%	-30%	-8
Cc1ccc(O)c(C(=O)c2cc(C#N)c(=O)n(Cc3ccccc3)c2)c1	7	?	-12%	7%	30
Nc1ccc2ccc3cccc[n+]3c2c1	-2	-25	0.41µM*	?	.
COc1ccccc1OCCNC(=O)c1cc(SC)ccc1Cl	-3	-11	12%	30%	-9
COc1ccc(NC(=O)CCc2nnc3ccc(N4CCC(C)CC4)nn23)cc1OC	-3	-20	-1%	4.1µM*	-5
C[C@@H]1[C@H](O)[C@@H](C)/C=C/C=C/C=C/C=C/C=C/C=C/C=C/[C@H](O[C@@H]2O[C@H](C)[C@@H](O)[C@H](N)[C@@H]2O)C[C@@H]2O[C@](O)(C[C@@H](O)C[C@@H](O)[C@H](O)CC[C@@H](O)C[C@@H](O)CC(=O)O[C@H]1C)C[C@H](O)[C@H]2C(=O)O	.	.	-16%	-13%	.
Cc1ccc(/C=N/N(Cc2ccccc2)c2ccccc2)o1	-6	-17	?	?	-4
Cc1cc(=O)n(CC(=O)N2CCN(c3ccccc3F)CC2)c2c1c(C)nn2C	.	-60*	.	.	.
COCC(=O)N(Cc1cc2cc(C)ccc2[nH]c1=O)c1ccc(C)c(C)c1	7	4	-8%	10µM*	.
COc1cc(SC)ccc1C(=O)N(C)CC(=O)Nc1cccc2ccccc12	.	-14	?	-7%	.
CC(O)c1nc2cc([N+](=O)[O-])ccc2n1Cc1ccccc1 (stereo not drawn)	-3	-32	13µM*	-14%	-15
SMILES	CHX counter	HCMV antiviral	Pf growth 48h	Pf growth 96h	Shiga inhibitor
Cc1cc(C(=O)O)ccc1N=Cc1c(O)ccc2ccccc12	10*	4	49%	12µM*	25
COc1ccccc1NC(=O)Nc1nc(CC(=O)Nc2ccc(F)cc2)cs1	.	-25	?	?	.
COc1ccc(NS(=O)(=O)c2cc(NC(=O)C3=NN(c4ccccc4)C(=O)CC3)ccc2OC)cc1	.	4	.	.	.
CC(C)C(=O)Nc1nc2cc3c(cc2s1)OCO3	26*	-11	107%	96%	77*
CC(=O)N1CCN(c2ccc(NC(=O)c3ccc([N+](=O)[O-])o3)cc2Cl)CC1	25*	-98*	?	5.2µM*	50*
O=C1N(Cc2cccc(Cl)c2)C[C@@H]2C[C@@H](c3ccc4nonc4c3)N3CCC[C@@]123	0	-13	?	?	-15
COc1ccc(C)cc1NC(=O)CSc1nc2ccccc2nc1N1CCCCC1	-2	34	4.1µM*	20%	-3
Cc1ccc(O)c(C(=O)c2cnn(C(=O)COc3ccc(Cl)cc3)c2)c1	-3	-61*	15%	9%	-14
